High-throughput results: PubChem, several laboratories
An excerpt weighted towards active compounds, which were near 1.9% of everything screened.
PP1 counter: blocks human PP1-alpha phosphatase, a PP5 counter-screen; 0.9% of 320,000 active; P62136; purified PP1alpha, OMFP fluorescence; AID 2235; inhibition, % at 6.7 µM;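 active = inhibition above the mean inhibition of all tested compounds plus 3 SD, computed separately for each screening campaign, cut at about 15% in these data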
PP5 primary: PP5 (human) phosphatase inhibition | P53041 | purified PP5c, OMFP substrate fluorescence | inhibition, % at 6.7 µM | 0.18% of 320,000 active | AID 1987;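 active = inhibition above the campaign's mean inhibition across all tested compounds plus 3 SD, cut at about 9.5% in these data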;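 also: 0% = DMSO only and 100% = 100 µM cantharidin control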
Target sequence (P53041 whole entry, looked up): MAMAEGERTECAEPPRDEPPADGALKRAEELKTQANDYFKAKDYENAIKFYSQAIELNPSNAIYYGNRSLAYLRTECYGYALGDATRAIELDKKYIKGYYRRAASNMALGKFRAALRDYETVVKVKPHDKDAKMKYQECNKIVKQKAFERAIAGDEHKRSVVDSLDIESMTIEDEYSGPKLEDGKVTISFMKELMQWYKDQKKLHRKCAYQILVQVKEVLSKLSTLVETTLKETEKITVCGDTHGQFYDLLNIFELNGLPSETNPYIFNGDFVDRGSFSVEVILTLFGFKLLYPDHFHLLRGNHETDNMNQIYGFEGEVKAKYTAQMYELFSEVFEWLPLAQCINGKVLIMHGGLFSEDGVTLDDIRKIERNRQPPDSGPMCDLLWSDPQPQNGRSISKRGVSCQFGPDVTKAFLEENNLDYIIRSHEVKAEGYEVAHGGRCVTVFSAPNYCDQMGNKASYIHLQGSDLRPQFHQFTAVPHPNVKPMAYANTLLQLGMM
ATG4B inhibitor: blocks human ATG4B protease cleavage of LC3 substrate | Q9Y4P1 | ATG4B cleavage of LC3-PLA2, NBD-HPC fluorescence, 1 h | inhibition, % at 8.33 µM | 0.51% of 340,000 active | AID 504462; in the data active = inhibition above about 40%
H9c2 protect: modulators protecting cardiomyocytes from myocardial damage | protection from H2O2 cell death, % at 20 µM | 0.63% of 360,000 active | H9c2 cardiomyocytes, H2O2 injury protection, ATPLite, 2 h | AID 588492;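 active = compounds giving at least 50% protection of heart cells from peroxide-induced death in the single-dose screen, raw or plate-pattern-corrected value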;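 also: 0% = DMSO wells with peroxide and 100% = DMSO wells without peroxide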
The depositor's hits bear a star; nt = no result shown.

SMILES	PP1 counter	PP5 primary	ATG4B inhibitor	H9c2 protect
CC(C)(C)OC(=O)CNC(=O)c1[nH]cnc1C(=O)Nc1ccc(CNC(=O)OC(C)(C)C)cc1	3	7	-16	87*
COc1ccc(Cl)cc1NC(=O)CN(C)C(=O)CCc1nc2ccccc2c(=O)[nH]1	-2	-1	-7	73*
N#CCC(=O)N/N=C/c1c2ccccc2cc2ccccc12	nt	nt	-7	8
C/C(=N\Nc1ccc([N+](=O)[O-])cc1[N+](=O)[O-])c1cccnc1	-2	1	6	-1
COC(=O)CCC(=O)OC1(C)C(=O)C2=CN(CCCCO)C(c3ccc(OC)cc3)=CC2=C(Br)C1=O (centres undefined)	3	9	nt	nt
O=C(CSc1cn[nH]n1)Nc1cccc(C(F)(F)F)c1	-3	3	-11	4
O=C(O)/C=C\c1ccccc1Oc1cccc(Cl)c1	0	3	15	3
CC1CCN(C(=O)C2CCN(S(=O)(=O)c3ccc(-n4cnnn4)cc3)CC2)CC1	-3	-3	-5	6
COc1cccc(/C=N/NC(=O)C(=O)NCc2cccnc2)c1OC	-2	0	-4	13
Cc1ccc2sc(N(CCCN(C)C)C(=O)c3ccc(S(=O)(=O)N(C)Cc4ccccc4)cc3)nc2c1C	17*	5	1	-27
O=C(Cc1cccc2ccccc12)NC(NC(=S)Nc1ccccc1Cl)C(Cl)(Cl)Cl (centres undefined)	16*	1	24	-13
CC(C)Cn1c(CCCNC(=O)c2ccco2)nc2ccccc21	-1	0	0	0
O=C(C[C@@H]1C/C=C\C[C@H](Cc2ccc(F)cc2)C(=O)OC[C@H]2CCCN2C1=O)N[C@H](CO)Cc1ccccc1	nt	nt	-10	36
CC(=O)c1cccc(NC(=O)C(C)OC(=O)Cc2n[nH]c(=O)c3ccccc23)c1 (centres undefined)	-1	-1	2	77*
O=C(CSc1ccc(-c2cccnc2)nn1)N1CCCc2ccccc21	-2	-1	nt	nt
Cc1csc2nc(COC(=O)CNC(=O)c3ccc(Cl)cc3)cc(=O)n12	-1	-1	11	3
CCOC(=O)c1c(C)[nH]c(C(=O)CSc2nnc(Nc3ccccc3F)s2)c1C	17*	3	14	3
Cc1ccc(-n2c(SCC(=O)N3CCCC3)nc3c(c2=O)SCC3)cc1	7	0	nt	nt
COc1cccc(/C=N/NC(=O)CNC(=O)c2ccc3c(c2)OCCO3)c1O	-5	-2	-7	66*
Cc1cc(S(=O)(=O)Nc2ccc3cn[nH]c3c2)c(C)cc1Cl	7	4	-19	-13
CCN(CC)c1ccc2cc(-c3nnc(-c4ccncc4)o3)c(=O)oc2c1	nt	nt	-63	65*
COc1cccc(/C=N/NC(=O)c2ccc(=O)n(C)c2)c1O	-2	2	0	49
COC/C=C/C1=CC2=CC(=O)C(C)(OC(=O)c3cnc4ccccc4n3)C(=O)C2=CN1CCc1c[nH]c2ccccc12 (centres undefined)	17*	2	nt	nt
O=C(COc1ccccc1)Nc1nnc(-c2ccccc2)o1	15*	1	10	24
Cc1cccc(OCc2nnc(SCCC(=O)O)n2-c2ccccc2)c1	-1	-1	2	-1
SMILES	PP1 counter	PP5 primary	ATG4B inhibitor	H9c2 protect
NC(=O)c1ccc(NC(=O)C#Cc2ccccc2)cc1	-2	-4	1	-4
COCCOC(=O)N/C=C\c1nc2ccccc2c(=O)[nH]1	0	4	2	65*
Cc1csc(SCC(=O)Nc2cc(S(=O)(=O)N(C)C)ccc2C)n1	-4	2	-6	3
CC(=O)Nc1cccc(/C(C)=N/NC(=O)c2cccs2)c1	-3	2	6	59*
NC(=O)c1cccc(Nc2nc(C(N)CCc3ccccc3)cs2)n1 (centres undefined)	nt	nt	nt	77*
CN(C)c1ccc(C(C(=O)NCC2CCCO2)N(Cc2ccccc2)C(=O)c2snc(C(N)=O)c2N)cc1 (centres undefined)	1	2	-9	51*
O=c1cc(CSc2ccc(Cl)cc2)nc(-c2ccccn2)[nH]1	16*	-2	-5	39
Cc1cc(NC(=O)c2cccs2)cc(-c2nc3ncccc3o2)c1O	-3	4	-2	58*
O=C1NC(=O)C2(CCC(C3CCCCC3)CC2)N1 (centres undefined)	nt	nt	-14	-6
Cc1cc(S(=O)(=O)N2CCN(CC(=O)NCCc3cccs3)CC2)ccc1Br	-2	4	-55	2
OC(c1ccccc1)C(Nc1ccccn1)c1ccccc1 (centres undefined)	nt	nt	8	-1
COc1ccccc1NS(=O)(=O)c1ccc2oc(SCC(=O)N3CCNC3=O)nc2c1	-2	2	-11	54*
Cc1ccc(N2C(=O)CC(NNc3nc4ccccc4s3)C2=O)cc1C (centres undefined)	-1	4	-8	9
c1ccc(-c2ccc(-c3ccncn3)cc2)cc1	-3	-1	-8	-9
Cc1ccccc1-c1cc2nc(C)c(Cl)c(=O)n2[nH]1	-1	1	0	2
Cc1cc(Nc2ccccc2C(=O)O)nc2nc3ccccc3c(=O)n12	-1	0	2	81*
CN(C)c1ccc(/C=N/NC(=O)CNC(=O)c2ccc3c(c2)OCCO3)cc1	-8	1	-12	-7
COc1cccc(-c2nnc(NC(=O)c3ccc(S(=O)(=O)N4CC(C)OC(C)C4)cc3)o2)c1 (centres undefined)	4	-3	-9	56*
COc1ccc(-c2oc3ccccc3c(=O)c2OC(=O)c2ccc(C)cc2)cc1	-4	2	4	-10
CC1(OC(=O)C2CCCC2)C(=O)C=C2C=C(c3ccsc3)OC=C2C1=O (centres undefined)	6	3	22	-1
CN(CC(=O)Nc1ccccc1Br)C(=O)CCc1nc2ccccc2c(=O)[nH]1	-7	0	-1	73*
CC(C)c1ccc(S(=O)(=O)N2CCN(C(=O)CCc3nc4ccccc4c(=O)[nH]3)CC2)cc1	nt	nt	nt	44
O=C(COc1ccccc1Cl)NNC(=O)Cn1[nH]c(=O)c2ccccc2c1=O	-5	0	-8	92*
CCN(CC)c1ccc(/C=N/NC(=O)Cc2cccs2)c(O)c1	16*	5	-9	50
O=[N+]([O-])c1cccc(/C=N/Nc2nc(NCc3ccccc3)nc(N3CCOCC3)n2)c1O	17*	0	1	48
SMILES	PP1 counter	PP5 primary	ATG4B inhibitor	H9c2 protect
COc1cc(/C=C/c2ccc3cccc(O)c3n2)cc(Br)c1OC	15*	1	-2	80*
CN(C(=O)COC(=O)c1ccccc1OCc1ccc(F)cc1)C1CCS(=O)(=O)C1 (centres undefined)	-5	1	-3	8
CSc1ccc(-c2sc(Nc3ccccc3)n[n+]2-c2ccccc2)cc1	17*	5	-6	0
C=CCN1CCc2c(cc(O)c(O)c2Cl)C(c2ccccc2)C1 (centres undefined)	2	-1	-1	76*
CC(C)(C)OC(=O)CNC(=O)c1[nH]cnc1C(=O)NCC(=O)OCc1ccccc1	1	2	-9	105*
O=C(CC1CCCCC1)Nc1ccccc1-c1ccccc1	-2	0	40	6
